HT1080-NT tox = kills 2HG-producing HT-1080-NT fibrosarcoma cells | HT-1080-NT fibrosarcoma viability, CellTiter-Glo ATP luminescence, 48 h | Potency, µM (series often up to 46.1 µM), for inactives: at the top dose activity, negative = less viability, actives largely listed as cytotoxic | 360,000 tested, 1.6% active;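 note: NT is the 2HG producing partner of a matched IDH1 knockdown line; potency is the fitted concentration of half-maximal effect; 0% = DMSO-treated cells and -100% = media-only wells without cells; nearly all actives have a fitted effect of over 55% in size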
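HT-1080-NT; 750 cells/well; 5% FBS RPMI; 48 h compound, 37 degrees C; CellTiter-Glo luminescence; curve fitting and curve-class assignment.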
DT40 TDP1 CPT = growth inhibition of DT40 Tdp1-/-;hTDP1 cells with camptothecin (screen for TDP1 inhibitors); Potency, µM (series often up to 46.2 µM), inactives show at the top dose activity change, negative = growth inhibition, hits mostly inhibitors; chicken DT40 Tdp1-/-;hTDP1 cells + 20 nM CPT, ATP luminescence, 48 h; 420,000 tested, 12% active; note: potency is the fitted concentration of half-maximal effect; nearly all actives have a fitted effect of over 55% in size
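Chicken DT40 Tdp1-/- cells stably complemented with human TDP1 were seeded at 400 cells/well in medium containing 20 nM camptothecin, exposed to pin-transferred compounds, and grown at 37 °C for at least 48 hr. Viability was read as ATP luminescence.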
HT1080 IDH1KD tx = HT-1080 IDH1 knockdown cell toxicity (counter line). Potency, µM (titrated, usually from 46.1 µM), without a hit: at the highest dose activity, negative = toxicity, usual class: cytotoxic. AID 686971. HT-1080 IDH1 knockdown viability, ATP luminescence, 48 h. 360,000 tested, 2% active;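 note: potency is the fitted concentration of half-maximal effect; 0% = DMSO wells and -100% = cell-free medium wells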
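Assay cells: HT-1080 with IDH1 knockdown, 750 per well, RPMI/5% FBS. Exposure: 48 h at 37 °C following 2 h pre-incubation. Read: CellTiter-Glo luminescence; fitted concentration-response, curve class assigned.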
TDP1 cell noCPT = qHTS for Inhibitors of human tyrosyl-DNA phosphodiesterase 1 (TDP1): qHTS in cells in absence of CPT; DT40 Tdp1-/- hTDP1 cells, no CPT, ATP luminescence, 48 h; Potency, µM (titrated, usually from 46.2 µM), for inactives: at the highest dose activity change, negative = growth inhibition, hits mostly inhibitors; 420,000 tested, 15% active; note: potency is the fitted concentration of half-maximal effect; nearly all actives have a fitted effect of over 55% in size
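Camptothecin absent (DMSO only). Human TDP1-complemented DT40 knockout cells, 400 cells/well, 37 °C for minimum 48 hr; ATP measured via CellTiter-Glo, 30 min dark incubation, luminescence.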
IL1B secr inh = inflammasome signaling inhibition, IL-1 beta readout. THP-1 LPS/ATP IL-1B secretion, AlphaLISA, 16 h; stronger effect = lower value. activity change, % at 57.5 µM. 360,000 tested, 4.7% active; in the data active = activity change below about -50%; inconclusive = mostly about -30% to -49%
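Secreted IL-1B measured by AlphaLISA bead assay after 16 h compound exposure of THP-1 cells; compounds (final up to 57.5 uM) added 1 h before LPS (250 ng/mL) and ATP (1.25 mM) stimulation; lower signal means less secretion.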
An asterisk follows results filed as active; ? = inconclusive; · = no result shown; [ ] = dose if it differs, or a comment. Hits are enriched below; roughly 19% of the tested compounds scored in any of these assays. Unless noted, calls come from the whole dose curve; as a rule, active = well fitted curve in the direction sought with a large enough effect; inconclusive = small, poorly fitted or top-dose-only effect, or another doubt; inactive = no such curve, though single readings can be large; an effect the other way counts as inactive or inconclusive. Unless noted, % is set by controls: 0 for no effect and ±100 for the full control effect.

SMILES	HT1080-NT tox	DT40 TDP1 CPT	HT1080 IDH1KD tx	TDP1 cell noCPT	IL1B secr inh
CC(=O)NC(CC(=O)N(C)Cc1cccc(Cl)c1Cl)c1ccccc1 (stereo not given)	17.3%	?	-15.3%	?	5.5
CCc1nc2c(OCc3ccc(C(F)(F)F)cc3)cccn2c1N(C=O)Cc1ccc(OC)cc1	?	20.6µM*	?	16.4µM*	-72.2*
Clc1ccc(CN2CCN(c3ncccn3)CC2)c(Cl)c1	?	-4.4%	-15.7%	2.3%	-12.1
Cc1cn(CC(=O)N[C@H](C)c2cccc3ccccc23)c(=O)[nH]c1=O	4.6%	-0.4%	7.1%	-12.0%	11.8
CC(C)(C)c1ccc(C(=O)c2c[nH]c(C(=O)NCC3CCCO3)c2)cc1 (stereo not given)	1.2%	?	-12.1%	14.6µM*	18.8
CCC(=O)Nc1ccc(CC)cc1-c1nc2ccccc2n(CC(=O)Nc2cccc(Cl)c2)c1=O	·	20.6µM*	·	?	·
NS(=O)(=O)c1ccc(CCNC(=O)c2coc3ccccc3c2=O)cc1	?	1.6%	-10.8%	-14.5%	20.1
Cc1c(Cl)cccc1NC(=O)c1cc(-c2cccs2)on1	·	?	·	-27.7%	·
CSc1nc(SCc2ccccc2)[nH]c(=O)n1	3.2%	-18.7%	-3.1%	?	-14.6
O=C1/C(=C/c2ccc(O)cc2)SC(=S)N1Cc1cccnc1	4.3%	-23.7%	13.4%	-16.8%	-12.2
CCOc1cc(C(=O)NCCOC)ccc1OC	-1.1%	-0.2%	1.1%	?	-10.7
CN(C)CCCNC(NC(=O)/C=C/c1ccccc1)C(Cl)(Cl)Cl (stereo not given)	21.4%	-0.4%	9.4%	-19.8%	-2.0
COc1ccccc1C(=O)Nc1ccc(NC(=O)c2ccco2)cn1	18.4%	?	2.8%	20.6µM*	?
COc1cccc(NC(=O)Cn2nnc(C(=O)Nc3cc(Cl)ccc3OC)c2N)c1	?	-0.6%	-9.4%	?	38.3
NCCNc1ccc([N+](=O)[O-])c(Sc2nc3ccccc3[nH]2)c1	0.2%	?	-20.7%	16.4µM*	-6.1
CN(c1cccc(F)c1)c1cc2c(c3c1ccn3C)C1CCC2O1 (stereo not given)	-18.7%	16.4µM*	-21.5%	16.4µM*	0.0
COCc1ccc(CN2CCCC(CO)(Cc3cccc(OC)c3)C2)o1 (stereo not given)	0.0%	?	-5.3%	-43.3%	-16.0
Cn1nc(C(=O)NNC(=O)C(CCC(N)=O)NS(=O)(=O)c2ccc(Cl)cc2)c2ccccc2c1=O (stereo not given)	10.3%	-0.6%	2.7%	0.7%	2.5
O=C1C2CC=CCC2C(=O)N1Nc1ccccc1 (stereo not given)	20.6µM*	13.1%	?	-7.7%	11.5
Cc1ncc(CO)c2cc(C(=O)Nc3ccccc3Cl)c(=Nc3cccc(C(N)=O)c3)oc12	0.6%	-14.2%	0.0%	-3.8%	15.6
Fc1cccc(Cc2c(-c3cccc(Cl)c3)nc3c4ccccc4ccn23)c1	?	23.1µM*	?	18.4µM*	16.6
O=C(c1cc(COc2c(F)cccc2F)on1)N1CCC(c2ccccc2Cl)C1 (stereo not given)	-9.7%	-0.8%	0.0%	-17.7%	-18.1
COc1ccc(-n2c(-c3ccc(Cl)cc3)cc3c2CC(C)(C)CC3=O)c(OC)c1	·	23.1µM*	·	18.4µM*	·
CCOc1ccccc1NS(=O)(=O)c1cn(C)c(=O)n(C)c1=O	5.9%	-4.6%	12.2%	22.1%	-14.1
Cn1c(=O)c2c(nc3n2CC(COc2ccccc2)O3)n(C)c1=O (stereo not given)	-11.4%	-29.6%	-11.7%	?	4.9
SMILES	HT1080-NT tox	DT40 TDP1 CPT	HT1080 IDH1KD tx	TDP1 cell noCPT	IL1B secr inh
CCOc1ccc(Nc2nnc(SCc3nc4ccccc4c(=O)[nH]3)s2)cc1	-7.4%	18.4µM*	3.4%	18.4µM*	65.6
CC(C)Cn1c(-c2ccc(Br)o2)n[nH]c1=S	8.4%	-1.0%	7.2%	?	31.7
Cc1ccc(-c2noc(CCC(=O)Nc3ccc(F)cc3Cl)n2)cc1	·	-2.4%	·	?	·
Cc1ccc(-c2cn(-c3ccc(OC(F)F)cc3)c3[n+]2CCCCC3)cc1	?	0.651µM*	-25.5%	1.03µM*	-81.3*
CC(=O)NCCNc1nc(NC(C)C)nc2ccsc12	?	5.2%	16.5%	3.6%	88.7
CC(C(=O)N1c2ccccc2CCc2ccccc21)n1nnc(-c2ccc(N(C)C)cc2)n1 (stereo not given)	1.3%	?	-3.6%	16.4µM*	-20.4
O=c1c2cc(NC(=S)NC3CCN(Cc4ccccc4)CC3)ccc2nc2n1CCCCC2	?	?	18.4µM*	14.6µM*	-14.5
O=C(CCCCCNC(=O)c1ccccc1Br)N=Nc1c(O)[nH]c2ccccc12	10.6%	20.6µM*	7.7%	?	4.6
O=C(NCc1ccc2c(c1)OCO2)Nc1ccc([N+](=O)[O-])cc1	-8.5%	20.6µM*	-24.0%	4.11µM*	3.0
COc1ccccc1NS(=O)(=O)c1c(C)[nH]c(C)c1C(=O)N1CCCC1	25.1%	4.8%	2.4%	16.4%	2.6
Fc1ccc2[nH]c3c(NCc4ccccc4)ncnc3c2c1	?	5.17µM*	?	5.17µM*	-85.6*
CCN(c1ccccc1)S(=O)(=O)c1ccc(OC)c(NC(=O)Cc2ccc(OC)c(OC)c2)c1	0.1%	?	-7.9%	?	-9.0
CC(C)(C)NCC(O)CON=C1c2ccccc2-c2ccccc21 (stereo not given)	18.4µM*	20.6µM*	14.6µM*	?	-98.4*
Clc1cccc2c1Sc1ccccc1CC2N1CCNCC1 (stereo not given)	23.1µM*	18.4µM*	18.4µM*	18.4µM*	·
Cc1ccc(C)c(S(=O)(=O)N2CCN(C(=O)CCC(=O)c3cc(C)sc3C)CC2)c1	2.5%	?	-14.6%	23.1µM*	-54.5*
CC1CCN(C(=O)CSc2nnc(-c3cc4ccccc4cc3O)n2Cc2ccco2)CC1	-2.3%	-25.3%	-6.3%	-28.9%	-11.4
CC(C)(C)c1ccc(S(=O)(=O)N2CCCCC2C(=O)NCc2ccccn2)cc1 (stereo not given)	2.9%	23.1µM*	5.1%	?	23.5
Fc1cccc(Cl)c1CSc1nnc(-c2ccncc2)o1	-0.3%	-11.2%	-6.6%	-9.2%	11.2
COc1ccccc1CNC(=O)c1cc2c(C)nn(Cc3ccc(F)cc3)c2s1	-14.5%	?	-12.7%	?	-52.0*
CCOC(=O)c1c(C)[nH]c(C)c1S(=O)(=O)N1CCCC(C(=O)NCc2ccc(N(C)C)cc2)C1 (stereo not given)	·	?	·	0.8%	·
CC(C)(C)c1ccc(C(=O)c2c[nH]c(C(=O)NCCCN3CCOCC3)c2)cc1	4.0%	?	-2.9%	18.4µM*	12.0
COc1ccc(C(=O)C2CCCN(Cc3ccc4nonc4c3)C2)cc1OC (stereo not given)	0.9%	-19.0%	-15.2%	-18.0%	-18.1
